Assay results published in PubChem BioAssay (NCATS).
Inconclusive results are not listed. Values without a mark were called inactive. Calls follow the shape of the dose curve; as a rule, active = well fitted cell-killing curve with a large enough effect; inconclusive = small, poorly fitted or top-dose-only effect, or effect the other way; inactive = flat fitted curve, though single readings scatter.

System: PA-1
Assay: Primary qHTS to identify gynecologic anti-cancer compounds using libraries of approved drugs and bioactive compounds (AID 1345084); also: nearly all actives have a fitted effect of over 55% in size
Details: Gynecologic cancer cell panel viability, ATPlite luminescence, 48 h; series mostly up to 57.5 µM; activity change, negative = cytotoxicity: at the top concentration
Method in brief: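 ATP-based viability (ATPlite), 1,000 cells/well, 16 h pre-incubation, 48 h compound at 37 C, 5% CO2, 15 min RT before read.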
% is scaled to controls: 0 for no effect and ±100 for the full control effect.

SMILES	activity change, negative = cytotoxicity
O=C(OC[C@H]1O[C@H](O[C@]2(CO)O[C@H](CO)[C@@H](O)[C@@H]2O)[C@H](O)[C@@H](O)[C@@H]1O)c1ccc(O)cc1	8.51% [at 25.3 µM]
C=CC(C)(O)C1CC2C3(C)CCCC(C)(C)C3C(O)C(O)C2(C)O1 (stereo unspecified)	-2.97% [at 38.5 µM]
CC1CC(=O)[C@]2(O)C(C(=O)OCCc3ccc(O)c(O)c3)=CO[C@@H](O[C@@H]3O[C@H](CO)[C@@H](O)[C@H](O)[C@H]3O)[C@H]12 (stereo partly specified)	-3.54% [at 25.3 µM]
COc1cc(O)cc2c1C(=O)OC(C)CCCCCCC2 (stereo unspecified)	-5.05%
C=C(C)[C@H]1CC[C@]2(C(=O)O)CC[C@]3(C)C(CCC4[C@@]5(C)CCC(=O)C(C)(C)C5CC[C@]43C)C12 (stereo partly specified)	4.07% [at 25.3 µM]
OCC1OC(Oc2cc(O)cc(/C=C/c3ccc(OC4OC(CO)C(O)C(O)C4O)cc3O)c2)C(O)C(O)C1O (stereo unspecified)	-0.688% [at 25.3 µM]
CC(C)[C@](O)(c1ccc2cc(OC(F)F)c(OC(F)F)cc2c1)c1cn[nH]n1	-22.1%
C/C=C1/[C@H](O[C@@H]2O[C@H](CO)[C@@H](O)[C@H](O)[C@H]2O)OC=C(C(=O)OC)[C@H]1CC(=O)OCCc1ccc(OC(=O)C[C@@H]2C(C(=O)OC)=CO[C@@H](O[C@@H]3O[C@H](CO)[C@@H](O)[C@H](O)[C@H]3O)/C2=C/C)cc1	1.32% [at 11.6 µM]
C/C(=C/CO)CC[C@H]1[C@]2(C)C[C@H](O)CC(C)(C)[C@H]2CC[C@]1(C)O	2.96% [at 38.5 µM]
C[C@@H]1O[C@@H](O[C@@H]2\C=C/C=C\C=C/C=C\C[C@H](C)OC(=O)/C=C\[C@H]3O[C@@H]3C[C@H](O)C[C@]3(O)C[C@@H](O)[C@@H](C(=O)O)[C@H](C2)O3)[C@H](O)[C@H](N)[C@@H]1O	-0.99% [at 38.5 µM]
COc1cc(C)c(C(=O)O[C@@H]2[C@H](O)[C@@H](CO)O[C@H]2n2ccc(=O)[nH]c2=O)c(OC)c1	15.2% [at 25.3 µM]
C=C(CCO)C(=O)OCC1OCC(OC(=O)C(=C)CCO[C@@H]2O[C@H](CO)[C@@H](O)[C@H](O)[C@H]2O)C(O)C1O (stereo partly specified)	5.35% [at 25.3 µM]
COc1ccc(/C=C/C(=O)N2CCCC2)cc1	-2.25%
C[C@@H]1O[C@@H](OC[C@H]2O[C@@H](OCc3ccccc3)[C@H](O)[C@@H](O)[C@@H]2O)[C@H](O)[C@H](O)[C@H]1O	7.04% [at 25.3 µM]
CC(=O)O[C@@H]1C=C2[C@H](CC[C@@]3(C)[C@@]2(O)CC[C@H]2Cc4c([nH]c5ccccc45)[C@@]23C)O[C@@H]1C(C)(C)O	19.5% [at 25.3 µM]
Cc1cc(Cn2cnc3c2CC(C(=O)O)N(C(=O)C(c2ccccc2)c2ccccc2)C3)ccc1N(C)C (stereo unspecified)	0.646%
